{"source": "PubChem BioAssay AID1626", "about": "(SRMLSC, 2009)", "note": "“And” between values parts separate entries of the source, which are not always exact repeats. Identical values can stand only once. Hit rate of the full screen: of about 220,000 compounds, about 2,000 (0.91%) were called active. Another 2% or so got no clear call; they are omitted. No stated cut-off is given here; in the data, inconclusive means inhibition above about 80% without an active follow-up result; inactive means below that; test concentration not stated here. These entries were drawn from the full list. Potency and affinity values are given separately.", "data": [{"test": "M. tuberculosis H37Rv growth inhibitors, H37Rv strain (AID 1626);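 further: bacteria incubated seven days before Alamar blue readout; 0% = bacteria only wells and 100% = bacteria with antibiotic wells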", "conditions": "stronger effect = higher value, concentration not given here", "values": [{"smiles": "CN(C)/C=C1\\N=C(c2ccccc2)OC1=O", "inhibition": "8.41% (inactive)"}, {"smiles": "CC(=O)Oc1ccc2c(=O)c(Oc3ccccc3)c(C)oc2c1OC(C)=O", "inhibition": "-17.4% (inactive)"}, {"smiles": "COc1ccc(-c2[nH]ncc2CNC(C)Cc2cccc(C)n2)cc1F", "note": "(stereo unspecified)", "inhibition": "0.91% (inactive)"}, {"smiles": "O=C1NC[C@H](c2ccccc2)N(CCc2cccc(F)c2)C1=O", "inhibition": "-4.05% (inactive)"}, {"smiles": "CCOc1ccc(CCN2C(=O)C(=O)N([C@H](CCCN(C)Cc3ccccc3)CNCc3ccccc3)C[C@@H]2C(C)C)cc1", "inhibition": "-12.7% (inactive)"}, {"smiles": "Cc1ccc(CCN2CC(C(=O)NCCCN(C)Cc3ccccc3)CC2=O)cc1", "note": "(stereo unspecified)", "inhibition": "2.65% (inactive)"}, {"smiles": "COc1ccc(CNC(=O)[C@@H]2CC=C[C@@H]3CCN(Cc4ccc(Cl)c(Cl)c4)C(=O)[C@@H]32)cc1", "inhibition": "6.56% (inactive)"}, {"smiles": "Cc1cc(C)nc(NS(=O)(=O)c2ccc(NC(=O)c3ccco3)cc2)n1", "inhibition": "3.55% (inactive)"}, {"smiles": "O=C(Nc1ccc(Cl)cc1)OCc1cn(-c2ccc(Cl)cc2)nn1", "inhibition": "-0.6% (inactive)"}, {"smiles": "O=C(CCN1CCCCC1)N/N=C/c1c[nH]c2ccccc12", "inhibition": "-4.97% (inactive)"}, {"smiles": "Cc1ccc(C)c(N(C(=O)CS(=O)CC(=O)Nc2ccc3c(c2)OCO3)C(C)C(=O)NC2CCCC2)c1", "note": "(stereo unspecified)", "inhibition": "-13.4% (inactive)"}, {"smiles": "CC1(C)CC(=O)C(C=Nc2ccc(O)cc2)=C(O)C1", "inhibition": "1.61% (inactive)"}, {"smiles": "CC1(C)CC(=O)C(C=Nc2ccc(N)cc2)=C(O)C1", "inhibition": "0.045% (inactive)"}, {"smiles": "COCCNC(=O)CSc1c2c(nc3ccc(Cl)cc13)CCCC2", "inhibition": "0.54% (inactive)"}, {"smiles": "O=C(O)c1c2c(nc3ccc(Cl)cc13)CCC2", "inhibition": "-3.42% (inactive)"}, {"smiles": "Oc1ccc(-n2cnnn2)cc1", "inhibition": "-8.59% (inactive)"}, {"smiles": "CC(=O)Nc1ccc(Nc2cc(C)nc3c(-c4ccccc4)cnn23)cc1", "inhibition": "72.8% (inactive)"}, {"smiles": "Cc1cc(-c2ccccc2)n2ncc(-c3ccccc3)c2n1", "inhibition": "7.91% (inactive)"}, {"smiles": "Cc1nccn1-c1cc(C(C)(C)C)nc2c(-c3ccccc3)cnn12", "inhibition": "2.7% (inactive)"}, {"smiles": "CCc1nccn1-c1cc(C(C)(C)C)nc2c(-c3ccc(Cl)cc3)cnn12", "inhibition": "3.22% (inactive)"}, {"smiles": "Cc1cc(NCCN2CCOCC2)n2ncc(-c3ccccc3)c2n1", "inhibition": "8.29% (inactive)"}, {"smiles": "Cc1cc(N)n2ncc(-c3ccccc3)c2n1", "inhibition": "8.61% (inactive)"}, {"smiles": "O=C(COc1ccccc1)N1c2ccccc2Sc2ccccc21", "inhibition": "-4.38% (inactive)"}, {"smiles": "O=C(O)c1ccccc1SCC(=O)N1CCOCC1", "inhibition": "7.09% (inactive)"}, {"smiles": "CCOc1cccc2sc(Cl)nc12", "inhibition": "-8.06% (inactive)"}, {"smiles": "CN=C(SCc1ccccc1)c1c(O)n(C)c(=O)n(C)c1=O", "inhibition": "-0.87% (inactive)"}, {"smiles": "CN=C(SCc1cc2c(cc1Cl)OCO2)c1c(O)n(C)c(=O)n(C)c1=O", "inhibition": "-0.46% (inactive)"}, {"smiles": "C=CCN=C(SCC(=O)c1ccc(Cl)cc1)c1c(O)n(C)c(=O)n(C)c1=O", "inhibition": "1.31% (inactive)"}, {"smiles": "CSC(=Nc1ccccc1)c1c(O)n(C)c(=O)n(C)c1=O", "inhibition": "-1.82% (inactive)"}, {"smiles": "CCNC(=O)CC1S/C(=N/N=C(\\C)c2ccccc2)NC1=O", "note": "(stereo unspecified)", "inhibition": "2.78% (inactive)"}, {"smiles": "O=C(CNC(=O)c1cccs1)c1ccc(F)cc1", "inhibition": "4.53% (inactive)"}, {"smiles": "CCN(CC)S(=O)(=O)c1ccc(C(=O)OCC(=O)Nc2sc3c(c2C#N)CCCCC3)cc1", "inhibition": "6.83% (inactive)"}, {"smiles": "COc1ccc(-c2cc(-c3ccccc3)[n+](C)c(-c3ccccc3)c2)cc1", "inhibition": "2.49% (inactive)"}, {"smiles": "COc1ccc(-c2ccc(OC)cc2)cc1", "inhibition": "-6.18% (inactive)"}, {"smiles": "CC(=O)Nc1cccc(C(=O)/C=C/c2ccc(F)cc2)c1", "inhibition": "16.5% (inactive)"}, {"smiles": "CC(=O)Nc1cccc(C(=O)/C=C/c2ccc[nH]2)c1", "inhibition": "-13.8% (inactive)"}, {"smiles": "CC(=O)Nc1cccc(C(=O)/C=C/c2ccc(N(C)C)cc2)c1", "inhibition": "8.2% (inactive)"}, {"smiles": "CC(=O)Nc1cccc(C(=O)/C=C/c2ccc(/C=C/C(=O)c3cccc(NC(C)=O)c3)cc2)c1", "inhibition": "2.15% (inactive)"}, {"smiles": "CCC(=O)Nc1cccc(C(=O)c2ccccc2)c1", "inhibition": "25.8% (inactive)"}, {"smiles": "CCC(=O)Nc1cccc(C(=O)/C=C/c2cccs2)c1", "inhibition": "31.2% (inactive)"}, {"smiles": "CC(C)CN1C(=O)C(NC(=O)C2CC2)(C(F)(F)F)C2=C1CC(C)(C)CC2=O", "note": "(stereo unspecified)", "inhibition": "-4.55% (inactive)"}, {"smiles": "COc1ccc(-n2c(SCC(=O)N/N=C/c3ccccc3OCC(=O)O)nc3ccccc3c2=O)cc1", "inhibition": "-3.87% (inactive)"}, {"smiles": "COc1ccc(-c2cc(C(=O)OCC(=O)N(C)C)c3ccccc3n2)cc1", "inhibition": "-8.2% (inactive)"}, {"smiles": "N#CCCN/N=C(\\Cc1nc2ccccc2[nH]1)c1ccccc1", "inhibition": "-0.45% (inactive)"}, {"smiles": "COc1cc(C(C)=O)ccc1COc1ccc(C(=O)OCC(=O)NC2CCS(=O)(=O)C2)cc1OC", "note": "(stereo unspecified)", "inhibition": "1.52% (inactive)"}, {"smiles": "O=C(O)CCn1cc(/C=C\\C(=O)c2ccc(Cl)cc2)c(-c2cccc(Br)c2)n1", "inhibition": "-1.2% (inactive)"}, {"smiles": "CCN(CC)CCCNc1cc(C)nc2cc(-c3cccs3)nn12", "inhibition": "-2.4% (inactive)"}, {"smiles": "CC(Oc1ccc(Cl)cc1Cl)c1nc(-c2ccc(NC(=O)c3cccnc3)cc2)no1", "note": "(stereo unspecified)", "inhibition": "76.2% (inactive)"}, {"smiles": "CC(Oc1ccc(Cl)cc1Cl)c1nc(-c2ccc(NC(=O)c3ccccn3)cc2)no1", "note": "(stereo unspecified)", "inhibition": "-3.67% (inactive)"}, {"smiles": "CCCOc1ccc(-c2nc(OC)c3ccccc3n2)cc1", "inhibition": "77% (inactive)"}, {"smiles": "O=C(/C=C/c1ccc(Br)cc1)c1ccc(NC(=O)c2ccco2)cc1", "inhibition": "10.8% (inactive)"}, {"smiles": "Nc1ccc(/C=C/C(=O)c2ccco2)cc1", "inhibition": "78.3% (inactive)"}, {"smiles": "S=c1[nH]c2cc3ccccc3cc2[nH]1", "inhibition": "73.9% (inactive) and 72.9% (inactive)"}, {"smiles": "S=c1[nH]c2ccccc2[nH]1", "inhibition": "-2.67% (inactive)"}, {"smiles": "O=C(Cc1ccc(S(=O)(=O)N2CCCC2)s1)Nc1nc2c(s1)CCCC2", "inhibition": "1.89% (inactive)"}, {"smiles": "Cc1ccccc1COc1ccc(/C=C(\\C#N)C(N)=O)cc1", "inhibition": "6.69% (inactive)"}, {"smiles": "CCOc1ccc(OCCN(C)Cc2ccccc2)cc1", "inhibition": "4.01% (inactive)"}, {"smiles": "Cc1cc(-c2cccc([N+](=O)[O-])c2)nc2ccc3ccccc3c12", "inhibition": "-9.17% (inactive)"}, {"smiles": "COc1cc(-c2nc3ccc4ccccc4c3c3c2CCC3)cc(OC)c1OC", "inhibition": "-4.59% (inactive)"}, {"smiles": "Oc1ccc(-c2nc3ccc4ccccc4c3c3c2CCC3)cc1O", "inhibition": "1.26% (inactive)"}, {"smiles": "COc1cc(-c2nc3ccc4ccccc4c3c3c2CCC3)ccc1O", "inhibition": "20.8% (inactive)"}, {"smiles": "Cc1ccc(/C=C/C(=O)NCc2ccncc2)cc1", "inhibition": "7.66% (inactive)"}, {"smiles": "Cn1c(N)c(C(=O)COC(=O)C2CCCC2)c(=O)n(C)c1=O", "inhibition": "-2.87% (inactive)"}, {"smiles": "Cc1ccc(S(=O)(=O)N(C)C)cc1NC(=S)NNC(=O)C(N)=O", "inhibition": "1.54% (inactive)"}, {"smiles": "CCCCCCC(=O)N(O)C1CC(=O)N(c2ccc(Cl)cc2)C1=O", "note": "(stereo unspecified)", "inhibition": "7.87% (inactive)"}, {"smiles": "CCOCCOC(=O)c1cccc(NC(=O)OCC)c1", "inhibition": "-3.13% (inactive)"}, {"smiles": "C=CCn1c(O)c(N=NC(=O)CNC(=O)/C=C/c2ccco2)c2ccccc21", "inhibition": "-15.1% (inactive)"}, {"smiles": "OCc1nc2ccccc2n1/N=C/c1cccs1", "inhibition": "1.55% (inactive)"}, {"smiles": "Cc1cc2ncn(/N=C/c3cccnc3)c2cc1C", "inhibition": "7.38% (inactive)"}, {"smiles": "O=[N+]([O-])c1ccc(O)c(/C=N/n2c(CO)nc3ccccc32)c1", "inhibition": "-3.46% (inactive)"}, {"smiles": "Cc1ccc(/C=N/n2c(C)nc3ccccc3c2=O)s1", "inhibition": "-1.18% (inactive)"}, {"smiles": "Cc1cc2ncn(/N=C/c3cc(Br)ccc3O)c2cc1C", "inhibition": "-5.04% (inactive)"}, {"smiles": "Cc1nc2ccccc2n1/N=C/c1cccnc1", "inhibition": "-6.36% (inactive)"}, {"smiles": "OCCN(CCO)CC(O)COc1ccc(C23CC4CC(CC(C4)C2)C3)cc1", "note": "(stereo unspecified)", "inhibition": "24.6% (inactive)"}, {"smiles": "CCC1CCCCN1CCCNC(=O)Cn1nc(-c2ccc(C)cc2)ccc1=O", "note": "(stereo unspecified)", "inhibition": "-8.72% (inactive)"}, {"smiles": "O=C(CSc1nnc(-c2ccco2)n1Cc1ccco1)Nc1ccccc1", "inhibition": "-2.58% (inactive)"}, {"smiles": "Cc1cccc(NP(=O)(Oc2ccccc2F)Oc2ccccc2F)c1C", "inhibition": "1.18% (inactive)"}, {"smiles": "O=C(NCc1ccccc1)c1ccccc1-c1nc2ccccc2[nH]1", "inhibition": "4.78% (inactive)"}, {"smiles": "CCOC(=O)Cc1c(C)nc2c(-c3ccc(Cl)cc3)c(C)[nH]n2c1=O", "inhibition": "78.8% (inactive)"}, {"smiles": "Cc1ccc(-c2csc(NC(=O)CSc3nc(C)cc(=O)[nH]3)n2)cc1", "inhibition": "1.91% (inactive)"}, {"smiles": "OC(c1cc(C(F)(F)F)nc2c(Cl)cc(Cl)cc12)C1CCCCN1", "note": "(stereo unspecified)", "inhibition": "49.4% (inactive)"}, {"smiles": "Clc1ccc(-c2cc(-c3nnc4n3CCCCC4)c3ccccc3n2)cc1", "inhibition": "71.9% (inactive)"}, {"smiles": "CCN(CC)S(=O)(=O)c1ccc(N2CCCC2)c(NC(=O)CC(C)(C)C)c1", "inhibition": "-7.98% (inactive)"}, {"smiles": "O=C(Nc1cc(Sc2ccccn2)cc([N+](=O)[O-])c1)c1ccc(Cl)cc1", "inhibition": "7.55% (inactive)"}, {"smiles": "COC(=O)c1cc(OC)c(OC)cc1NC(=S)Nc1cc(Cl)ccc1OC", "inhibition": "-12% (inactive)"}, {"smiles": "Nc1ccc(Nc2nc(-c3cc4ccccc4oc3=O)cs2)cc1", "inhibition": "-8.26% (inactive)"}, {"smiles": "O=C(Nc1nc(-c2cc3ccccc3oc2=O)cs1)c1ccco1", "inhibition": "-2.76% (inactive)"}, {"smiles": "CC1=C(C(=O)Nc2ccccc2)C2(CCCCC2)C(C#N)=C(S)N1", "inhibition": "-2.79% (inactive)"}, {"smiles": "Cc1ccc(S(=O)(=O)N(C)C)cc1NC(=O)COC(=O)CCC(=O)c1cccs1", "inhibition": "0.54% (inactive)"}, {"smiles": "COc1ccc2c(c1)c(C(=O)CN1CCN(C(=O)c3ccco3)CC1)c(C)n2C", "inhibition": "3.66% (inactive)"}, {"smiles": "COc1ccc(C(CC(=O)c2ccc(C)cc2)Nc2ccc([N+](=O)[O-])cc2)cc1", "note": "(stereo unspecified)", "inhibition": "13.5% (inactive)"}, {"smiles": "Cc1ccc(NCC(=O)c2ccc([N+](=O)[O-])cc2)cc1", "inhibition": "6.43% (inactive)"}, {"smiles": "CC1(C)CC(=O)c2sc(N3CCCCC3)nc2C1", "inhibition": "1.75% (inactive)"}, {"smiles": "Fc1ccc(-c2nnn3c2nc(NCc2ccccc2)c2ccccc23)cc1", "inhibition": "-3.18% (inactive)"}, {"smiles": "COc1ccc(COC(=O)Nc2cc3c(C(F)(F)F)nn(C)c3s2)cc1", "inhibition": "0.73% (inactive)"}, {"smiles": "Cn1nc(C(F)(F)F)c2cc(NC(=O)OCc3ccc(F)cc3)sc21", "inhibition": "-0.24% (inactive)"}]}]}
